TDP1 cell noCPT: qHTS for Inhibitors of human tyrosyl-DNA phosphodiesterase 1 (TDP1): qHTS in cells in absence of CPT. DT40 Tdp1-/- hTDP1 cells, no CPT, ATP luminescence, 48 h. Potency, µM (highest dose often 46.2 µM), without a hit: at the top dose activity change, negative = growth inhibition, actives largely listed as inhibitors. 420,000 compounds, 15% hits; note: potency is the fitted concentration of half-maximal effect; % is set by controls: 0 for no effect and ±100 for the full control effect; nearly all actives have a fitted effect of over 55% in size
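Readout: luminescence from CellTiter-Glo after 30 min in the dark at RT. Cells: DT40 Tdp1-/- with stable hTDP1, 400/well. Exposure: compounds alone, ≥48 hr, 37 °C.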
SW480 rereplic: A quantitative high throughput screen for small molecules that induce DNA re-replication in SW480 colon adenocarcinoma cells; SW480 DNA re-replication, Hoechst DNA content imaging, 48 h; Potency, µM (top dose mostly 46.1 µM), for the others: at the highest dose re-replication activation, actives largely listed as activators; 340,000 compounds, 1.8% hits; note: potency is the fitted concentration of half-maximal effect; % of control where 0% means no effect; nearly all actives have a fitted effect of over 55% in size
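Treated cells incubate 48 hr (37 C, 5% CO2), are stained 40 min with Hoechst, and nuclear fluorescence is enumerated; a rise in nuclei with high DNA signal marks re-replication.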
IL1B secr inh: qHTS for Inhibitors of Inflammasome Signaling: IL-1-beta AlphaLISA Primary Screen | THP-1 LPS/ATP IL-1B secretion, AlphaLISA, 16 h; active compounds read low | activity change, % at 57.5 µM | AID 743279, 2014 | 360,000 compounds, 4.7% hits; in the data active = activity change below about -50%; inconclusive = mostly about -30% to -49%; note: % is set by controls: 0 for no effect and ±100 for the full control effect
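THP-1 cells pretreated 1 hr with compounds (up to 57.5 uM final), then stimulated with LPS (250 ng/mL final) plus ATP (1.25 mM final); secreted IL-1B measured by AlphaLISA after 16 hr, decreased signal indicating inhibition.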
Chronic BCR inh: qHTS Assay to Find Inhibitors of Chronic Active B-Cell Receptor Signaling. ABC-DLBCL IkBa-CBG/CBR reporter, luminescence ratio, 4 h. Potency, µM (highest dose often 46.1 µM), without a hit: top-dose activity change, negative = inhibition, usual class: inhibitors. 340,000 compounds, 0.05% hits. AID 493014, 2011; active = well fitted inhibition curve with a large enough effect in the signal ratio, with a control signal flat, not every such curve was filed as active; inconclusive = small, poorly fitted or top-dose-only effect, or effect the other way, or a change in a side signal; the % refers to the signal ratio;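 note: potency is the fitted concentration of half-maximal effect; plate controls were basal doxycycline-induced cells for no effect and cells given 10 µM MG132 for full effect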
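Concentration-response series (up to 46 uM) were applied to TMD8 dual-reporter cells for 4 h at 37C with doxycycline. Green/red ratio, after filter-overlap correction, defined %Activity; red signal alone was normalised to basal cells and zero luminescence.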
TDP1 cell CPT: qHTS for Inhibitors of human tyrosyl-DNA phosphodiesterase 1 (TDP1): qHTS in cells in presence of CPT; AID 686979, 2013; Potency, µM (series often up to 46.2 µM), for inactives: at the top dose activity change, negative = growth inhibition, usual class: inhibitors; chicken DT40 Tdp1-/-;hTDP1 cells + 20 nM CPT, ATP luminescence, 48 h; 420,000 compounds, 12% hits; note: potency is the fitted concentration of half-maximal effect; % is set by controls: 0 for no effect and ±100 for the full control effect; nearly all actives have a fitted effect of over 55% in size
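Cell growth measured by CellTiter-Glo luminescence after a minimum 48 h, 37 C compound exposure with 20 nM CPT in Tdp1-knockout DT40 cells stably expressing hTDP1, seeded 400/well; qHTS titration format.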
MCF10A rerep: A quantitative high throughput screen for small molecules that induce DNA re-replication in MCF 10a normal breast cells; MCF 10A DNA re-replication, Hoechst nuclear intensity, 48 h; 350,000 compounds, 2.9% hits; AID 624296, 2012; Potency, µM (highest dose often 46.1 µM), without a hit: at the highest dose activity, positive = re-replication, most hits filed as activators; note: potency is the fitted concentration of half-maximal effect; % of control where 0% means no effect; nearly all actives have a fitted effect of over 50% in size
* marks the source's active call; other numbers are inactive results; u = inconclusive; x = no result shown; [ ] = another dose, or the depositor's remark. In the library only some 19% were active in any assay of this set; here they are far more common. Unless noted, calls come from the whole dose curve; as a rule, active = well fitted curve in the direction sought with a large enough effect; inconclusive = small, poorly fitted or top-dose-only effect, or another doubt; inactive = no such curve, though single readings can be large; an effect the other way counts as inactive or inconclusive.

SMILES	TDP1 cell noCPT	SW480 rereplic	IL1B secr inh	Chronic BCR inh	TDP1 cell CPT	MCF10A rerep
C=CCNC(=O)c1onc(CSc2ccc(Cl)cc2)c1C(=O)NCC=C	16µM*	-10%	-15	u	u	-8%
N#CC1(NC(=O)COc2cccnc2[N+](=O)[O-])CCCCC1	-16%	3%	0	-1%	-3%	0%
CCN(CC)CCCN(Cc1cc2cc3c(cc2[nH]c1=O)OCO3)C(=S)Nc1ccc(OC)cc1	29µM*	3%	-71*	-9%	-28%	u
O=C(NCC(c1cccs1)N1CCOCC1)c1ccc(OCc2ccccc2)cc1 (centres undefined)	21µM*	18%	-29	7%	15µM*	-1%
C=CCNC(=O)/C(C#N)=C/c1c(N2CCN(c3cccc(Cl)c3)CC2)nc2c(C)cccn2c1=O	u	4%	-5	1%	u	21µM*
CCc1nc(NCC2CC2)c2nnn(Cc3ccccc3)c2n1	u	x	0	x	u	x
C=CCNC(=S)N1CCC(C(=O)c2ccc(Cl)cc2)CC1	u	-14%	-4	-1%	16µM*	7%
CCCCN(C(=O)c1ccc2c(c1)OCO2)c1ccccc1	16µM*	-41%	21	4%	u	6%
Cc1ccc(F)cc1CNC(=O)C1CCC(=O)N(CCCN2CCCC2=O)C1 (centres undefined)	14%	-4%	3	-4%	6%	0%
CC(NCC(=O)Nc1ccccc1C(=O)NC1CC1)c1ccc(F)cc1F (centres undefined)	-10%	-1%	-4	0%	u	-5%
CC(=O)N(c1ccccc1)C1CC(C)N(C(=O)c2ccccc2)c2ccccc21 (centres undefined)	7.3µM*	-3%	0	u	8.2µM*	u
COc1ccccc1NCc1nnc2n1CCCCC2	2%	x	x	0%	-1%	x
Cc1cc(C)cc(NC(=O)COC(=O)Cn2cnc3c2c(=O)n(C)c(=O)n3C)c1	3%	-5%	7	0%	-7%	2%
CC(C)(C)c1ccc(CC(=O)N2CCC2(C)C(=O)O)cc1 (centres undefined)	-21%	x	2	x	6%	x
CC(C)N(C#N)c1nc(N2CCOCC2)nc(N2CCOCC2)n1	10µM*	-7%[9.22 µM]	u	u	21µM*	-11%
COc1ccccc1NC(=S)N(Cc1ccco1)Cc1cc2cc(C)ccc2[nH]c1=O	13µM*	u	17	3%	9.2µM*	u
CC(C)C(NC(=O)c1ccc(C(C)(C)C)cc1)C(=O)NCCc1ccccn1 (centres undefined)	21µM*	-3%	29	1%	u	18%
Cc1ccc(C)c(C(=O)C(C)OC(=O)CN2C(=O)NC3(CC(C)CC(C)(C)C3)C2=O)c1 (centres undefined)	-2%	2%	2	0%	0%	15%
CC(C)(C)NC(=O)C(c1ccco1)N(C(=O)Cn1nnc(-c2ccc(F)cc2)n1)c1ccccc1F (centres undefined)	16µM*	u	u	u	29µM*	19%
Cc1cccc(C)c1NC(=O)c1nc(S(=O)(=O)Cc2ccccc2)ncc1Cl	2.9µM*	u	-101*	u	2.6µM*	u
COc1cc2c(cc1NC(=S)NC(=O)/C=C/c1ccc(OC)c(OC)c1)oc1ccccc12	5%	7%	23	0%	6%	21%
CCOC(=O)c1cnc2ccc(C(=O)OC)cc2c1Nc1ccccc1CC	12µM*	x	x	x	16µM*	x
COc1ccc(C(CC(=O)c2ccc(O)cc2)S(=O)(=O)c2ccc(C)cc2)cc1 (centres undefined)	u	-4%	-51*	u	-7%	7%
CCC(=O)Nc1nnc(S(=O)(=O)N2CCc3ccccc32)s1	-1%	-6%	-18	-9%	-17%	3%
Cc1cccc(C)c1NC(=O)c1cnccn1	2%	1%	23	4%	3%	-2%
SMILES	TDP1 cell noCPT	SW480 rereplic	IL1B secr inh	Chronic BCR inh	TDP1 cell CPT	MCF10A rerep
Cc1noc(C)c1COc1ccc(C(=O)N2CCN(c3ccccc3O)CC2)cc1	16µM*	-17%	-2	0%	u	-3%
CCOC(=O)C1=C(CSCc2ccccc2)NC(=O)NC1c1cc(C)ccc1C (centres undefined)	u	u	-51*	u	u	u
COc1ccc(N2CCN(C(=O)c3[nH]c(C(F)(F)F)nc3-c3ccccc3)CC2)cc1	u	x	21	x	u	x
COc1ccc(Cc2nnc(NC(=O)CS(=O)(=O)Cc3ccccc3)s2)cc1	9%	1%	16	x	0%	0%
Cc1ccccc1NC(=O)C1CC(=O)N(c2ccc3c4c(cccc24)CC3)C1 (centres undefined)	-23%	2%	-30	u	u	-3%
CC1=NN(Cc2ccccc2)C(=O)C1C(c1ccccc1)C(C#N)C#N (centres undefined)	26µM*	u	-3	u	21µM*	1%
CCC(C)Nc1nc(Cl)nc(N(C#N)CN2C(=O)c3ccccc3S2(=O)=O)n1 (centres undefined)	u	u	-66*	u	15µM*	u
O=C(O)c1ccc(CN2C[C@@H](CO)O[C@@H](n3cnc4c(NCc5ccco5)ncnc43)C2)cc1	3%	x	23	x	9%	x
Cc1c(C(=O)NCc2ccc(C#N)cc2)sc(=O)n1Cc1ccccn1	2%	x	-20	x	-5%	x
COc1cccc(C(=O)Nc2nnc(-c3ccc(F)cc3)o2)c1	9.2µM*	0%	43	u	10µM*	17%
CSCc1ccc(C(=O)NCC(c2cccs2)N2CCOCC2)cc1 (centres undefined)	u	3%	-8	-3%	-18%	-6%
Cc1ccc(Nc2cc(C)nc(-n3nc(C)cc3C)n2)cc1	3.7µM*	x	x	x	3.3µM*	x
